Screens from PubChem.
Most compounds without a hit are left out; they make up all but 8.7% or so of the library.
12-LOX inh: inhibitors of human 12S-lipoxygenase ALOX12; 580,000 tested, 1.1% active; purified 12hLO, xylenol orange hydroperoxide absorbance; AID 1671190; Potency, µM (series often up to 108 µM), for inactives: top-dose activity change, negative = inhibition, actives largely listed as inhibitors; note: % is set by controls: 0 for no effect and ±100 for the full control effect
Target sequence (P18054 whole entry, looked up): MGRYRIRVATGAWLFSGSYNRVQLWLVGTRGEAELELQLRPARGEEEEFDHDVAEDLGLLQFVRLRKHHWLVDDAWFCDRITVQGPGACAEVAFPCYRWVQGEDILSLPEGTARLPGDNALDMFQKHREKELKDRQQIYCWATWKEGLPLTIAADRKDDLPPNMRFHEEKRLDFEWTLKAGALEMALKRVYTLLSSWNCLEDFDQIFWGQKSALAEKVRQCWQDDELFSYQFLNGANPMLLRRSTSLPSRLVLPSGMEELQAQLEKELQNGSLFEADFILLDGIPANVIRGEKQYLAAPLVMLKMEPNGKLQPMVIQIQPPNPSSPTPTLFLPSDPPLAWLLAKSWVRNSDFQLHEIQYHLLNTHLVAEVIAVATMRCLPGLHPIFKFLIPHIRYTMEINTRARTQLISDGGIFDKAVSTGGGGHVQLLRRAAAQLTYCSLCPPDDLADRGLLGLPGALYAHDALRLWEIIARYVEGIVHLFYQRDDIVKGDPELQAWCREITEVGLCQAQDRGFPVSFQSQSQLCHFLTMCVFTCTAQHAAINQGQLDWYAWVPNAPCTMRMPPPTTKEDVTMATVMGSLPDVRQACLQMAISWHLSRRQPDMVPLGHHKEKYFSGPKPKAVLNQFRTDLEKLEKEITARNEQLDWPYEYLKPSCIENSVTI
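Hydroperoxide product was detected by ferrous iron/xylenol orange as the 573 to 405 nm absorbance ratio. Arachidonic acid at 40 uM (final) was turned over for 30 min at room temperature by 150 nM human 12hLO, pH 7.0 Hepes buffer, after 15 min compound preincubation.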
HP1b binding inh: blocks HP1-beta chromodomain binding to methylated histone tails | P83916 | Potency, µM (top dose mostly 114 µM), inactives show top-dose activity change, negative = inhibition, actives largely listed as inhibitors | 390,000 tested, 0.56% active | AlphaScreen HP1-beta / biotin-H3K9me3 peptide binding; note: nearly all actives have a fitted effect of over 70% in size
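HP1-beta protein (50 nM final) preincubated 30 min at room temperature with biotinylated H3(1-18)K9me3 peptide (50 nM) in PBS pH 7.4, 0.01% Tween-20, then compound added for 30 min. AlphaScreen streptavidin donor/nickel chelate acceptor beads (10 ug/mL final), 30 min dark, luminescence read.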
G9a block: inhibitors of human histone lysine methyltransferase G9a. Potency, µM (highest dose often 102 µM), for the others: top-dose activity, negative = inhibition, usual class: inhibitors. Q96KQ7. AID 504332. 350,000 tested, 8.8% active. G9a H3K9 monomethylation, AlphaScreen, 2 h; note: % is set by controls: 0 for no effect and ±100 for the full control effect; nearly all actives have a fitted effect of over 75% in size
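G9a (20 nM) was preincubated 15 min with compound, then reacted 2 h at room temperature with 500 nM biotin-H3K9 peptide and 20 µM SAM. Monomethyl-H3K9 detected by AlphaScreen using anti-H3K9me1 antibody.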
Sfp inh: Sfp phosphopantetheinyl transferase inhibition; AID 1490; Biochemical Sfp PPTase activity, qHTS; Q9F4F7; 310,000 tested, 3.5% active; Potency, µM, for the others: largest response in the series, negative = inhibition, usual class: inhibitors;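 note: the enzyme is Sfp with the accession as filed and its product quenches rhodamine fluorescence; 0% = enzyme reaction without inhibitor and -100% = no enzyme wells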
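Sfp 15 nM + cpd, 15 min RT; start w/ rhodamine-CoA 5 uM, BHQ-2-YbbR 12.5 uM (final); 50 mM Hepes pH 7.6, 10 mM MgCl2, 0.01% NP-40, 0.01% BSA; read 525/598 nm at 0 and 30 min.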
JMJD2A Tudor: JMJD2A Tudor domain (human) inhibition. O75164. AlphaScreen JMJD2A-Tudor / H3K4me3 peptide binding. Potency, µM (titrated, usually from 114 µM), for inactives: at the top dose activity change, negative = inhibition, most hits filed as inhibitors. 390,000 tested, 4.4% active. AID 504339; note: % is set by controls: 0 for no effect and ±100 for the full control effect; nearly all actives have a fitted effect of over 50% in size
BAZ2B inh: blocks human BAZ2B; Potency, µM (top dose mostly 114 µM), for inactives: top-dose activity change, negative = inhibition, usual class: inhibitors; AlphaScreen BAZ2B-H3K14Ac peptide displacement; 360,000 tested, 4.4% active; note: % is set by controls: 0 for no effect and ±100 for the full control effect; nearly all actives have a fitted effect of over 60% in size
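Compounds, titrated to a top concentration of 110 uM, were incubated 30 min at room temperature with preformed BAZ2B/acetyl-K14 H3 peptide complex (50 nM each). Proximity signal was measured by AlphaScreen after 20 min with beads.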
* hit, by the source's call; [ ] = another dose, or the depositor's remark. Calls come from the whole dose curve; as a rule, active = well fitted curve in the direction sought with a large enough effect; inconclusive = small, poorly fitted or top-dose-only effect, or another doubt; inactive = no such curve, though single readings can be large; an effect the other way counts as inactive or inconclusive. Potency is the fitted concentration of half-maximal effect.

Screening COc1ccc(C2CC(=O)c3sc(N)nc3C2)cc1 (centres undefined) returned 12-LOX inh 7%, HP1b binding inh 72%, G9a block inconclusive, Sfp inh inconclusive, JMJD2A Tudor -9% and BAZ2B inh 5%.
Screening COc1cc(Nc2ncc3c(n2)CCN(Cc2cccc(C)c2)C3)cc(OC)c1 returned 12-LOX inh -26%, HP1b binding inh 12%, G9a block 1%[12.7 µM], JMJD2A Tudor inconclusive and BAZ2B inh inconclusive.
`COc1ccc(C(=O)Nc2ccc(N3CCOCC3)cc2)cc1S(=O)(=O)N1CCOCC1` gave 12-LOX inh -7%, HP1b binding inh 29%, G9a block 56µM*, JMJD2A Tudor -7% and BAZ2B inh -3%.
Screening C=CCN(C(=O)Cc1cccs1)c1nc(-c2ccc(S(C)(=O)=O)cc2)cs1 returned 12-LOX inh -5%, HP1b binding inh -4%, G9a block 71µM*, Sfp inh -4%, JMJD2A Tudor -30% and BAZ2B inh -17%.
Screening O=C(CCCN1C(=O)/C(=C/c2ccccc2Cl)SC1=S)NNC(=O)c1ccccc1Cl returned 12-LOX inh -2%, HP1b binding inh 23%, G9a block 10%[59 µM], Sfp inh -17%, JMJD2A Tudor -4% and BAZ2B inh -6%.
Screening COc1cc(CNC(C)c2ccccc2)cc(Cl)c1OCC(=O)Nc1ccccc1 (centres undefined) returned 12-LOX inh inconclusive, HP1b binding inh 45%, G9a block inconclusive, Sfp inh 56µM*, JMJD2A Tudor 3% and BAZ2B inh -35%.
Screening CCCCNC(=S)NCc1ccc2c(c1)cc(C)n2C returned 12-LOX inh 40µM*, HP1b binding inh -7%, G9a block inconclusive, Sfp inh 4%, JMJD2A Tudor inconclusive and BAZ2B inh 45µM*.
CCOc1ccc(N2C(=O)CC(Sc3nnnn3-c3ccccc3)C2=O)cc1 (centres undefined) was read as 12-LOX inh -2%, HP1b binding inh 52%, G9a block 10µM*, Sfp inh 16µM*, JMJD2A Tudor 5% and BAZ2B inh -23%.
Screening CCCN1CCCc2ccccc21 returned 12-LOX inh -13%, HP1b binding inh 12%, G9a block 22µM*, Sfp inh 3%, JMJD2A Tudor -35% and BAZ2B inh inconclusive.
Screening CCOc1ccc(C(=O)CN2CCN(S(=O)(=O)c3ccc(Cl)cc3)CC2)cc1 returned 12-LOX inh inconclusive, HP1b binding inh 65%, G9a block 35µM*, Sfp inh -5%, JMJD2A Tudor -9% and BAZ2B inh -7%.
`Cc1ccc2c(=O)cc(C(=O)Nc3ccc(S(=O)(=O)Nc4onc(C)c4C)cc3)oc2c1` gave 12-LOX inh inconclusive, HP1b binding inh 34%, G9a block -5%[59 µM], Sfp inh 11%, JMJD2A Tudor -10% and BAZ2B inh -37%.
Screening COc1cccc(C(=O)NC(=S)Nc2ccccc2N2CCOCC2)c1 returned HP1b binding inh inconclusive, G9a block 66%, Sfp inh 7%, JMJD2A Tudor inconclusive and BAZ2B inh -1%.
`O=C(NCc1ccc(S(=O)(=O)N2CCOCC2)cc1)c1ccc(OC(F)(F)F)cc1` gave 12-LOX inh -1%.
`O=c1[nH][nH]c(-c2ccccc2O)c1C(C[N+](=O)[O-])c1ccccc1` (centres undefined) gave 12-LOX inh -18%, HP1b binding inh 28%, G9a block inconclusive, Sfp inh 2%, JMJD2A Tudor -21% and BAZ2B inh inconclusive.
Screening CCOC(=O)/C(C#N)=C/c1c(Oc2cccc(C)c2)nc2ccccn2c1=O returned 12-LOX inh inconclusive, HP1b binding inh 28%, G9a block -31%, Sfp inh 7%, JMJD2A Tudor -3% and BAZ2B inh -19%.
Screening CCC(C)NCCOCCOc1ccc(Cl)cc1Br (centres undefined) returned 12-LOX inh inconclusive, HP1b binding inh -19%, G9a block 2.2µM*, Sfp inh 50µM*, JMJD2A Tudor 2.5µM* and BAZ2B inh -22%.
Screening O=C1C(n2ccc3ccccc32)c2cccc(F)c2N1Cc1ccc(C(F)(F)F)cc1 (centres undefined) returned 12-LOX inh 45µM*.
`O=C(COc1ccccc1)N1CC(CNc2cccnc2)C2(C1)CN(c1ccccc1)C2` (centres undefined) gave 12-LOX inh 5%[176 µM].
Screening CNC(=O)c1c(NC(=O)c2cccc(N3C(=O)CCC3=O)c2)sc2c1CCC2 returned 12-LOX inh -7%, HP1b binding inh 31%, Sfp inh -31%, JMJD2A Tudor 5% and BAZ2B inh 4%.
O=C(NC1CCCC1)c1c(O)nc2sccn2c1=O was read as 12-LOX inh -15%, HP1b binding inh 31%, G9a block inconclusive, JMJD2A Tudor -16% and BAZ2B inh 1%.
O=c1[nH]cnc(O)c1C(c1ccc2c(c1)OCO2)c1c(O)nc[nH]c1=O was read as 12-LOX inh -11%, HP1b binding inh 16%, G9a block 50µM*, Sfp inh 4%, JMJD2A Tudor -18% and BAZ2B inh -18%.
For O=C(CSc1nnc2c(=O)n(-c3ccc(F)cc3)ccn12)N1CCN(c2ccc(F)cc2)CC1 the results were 12-LOX inh -21%.
`Fc1c(F)c(F)c(CSc2nc3ccccc3[nH]2)c(F)c1F` gave 12-LOX inh 0%, HP1b binding inh 49%, G9a block 4%[12.7 µM], Sfp inh -2%, JMJD2A Tudor -4%[57.1 µM] and BAZ2B inh 14%.
For Cc1cc(NC(=O)CCN2CCC(C(N)=O)CC2)ccc1Br the results were 12-LOX inh 0%, HP1b binding inh 12%, G9a block 11%[59 µM], Sfp inh 10%, JMJD2A Tudor -12% and BAZ2B inh -5%.
For COc1ccc(-c2nc3ccc(N4CCN(C)CC4)cc3c(=O)[nH]2)cc1 the results were 12-LOX inh 6%, HP1b binding inh 39%, G9a block -31%, Sfp inh 23%, JMJD2A Tudor -8%[11.4 µM] and BAZ2B inh -21%.
COc1ccccc1/C=C/C=N/n1c(-c2ccccc2)n[nH]c1=S was read as 12-LOX inh inconclusive, HP1b binding inh 0%, Sfp inh -58%, JMJD2A Tudor -36% and BAZ2B inh -3%.
For CC1S/C(=N/N=C/c2ccco2)N(Cc2ccc(F)cc2)C1=O (centres undefined) the results were 12-LOX inh inconclusive, HP1b binding inh 16%, G9a block 50µM*, Sfp inh -7%, JMJD2A Tudor -17% and BAZ2B inh inconclusive.
Screening Cc1c(CN(C)C)c2c(n1Cc1ccccc1)C(=O)c1ccccc1-2 returned 12-LOX inh -14%, HP1b binding inh inconclusive, G9a block inconclusive, Sfp inh -2%, JMJD2A Tudor 50µM* and BAZ2B inh 50µM*.
Screening O=C(NC(=S)Nc1cccc2ncccc12)c1ccccc1 returned 12-LOX inh inconclusive, HP1b binding inh 4%, G9a block inconclusive, Sfp inh 20µM*, JMJD2A Tudor -22% and BAZ2B inh -24%.
